Values without a mark were called inactive. Results filed as inconclusive are left out. A call without a number means that no potency is given here. Calls of active or inactive are those of the source. The call rests on the fitted dose curve; in most records, active means well fitted curve in the direction sought with a large enough effect; inconclusive means small, poorly fitted or top-dose-only effect, or another doubt; inactive means no such curve, though single readings can be large; an effect the other way counts as inactive or inconclusive.
Experiments:
[1] = target: Phospholipid hydroperoxide glutathione peroxidase GPX4 (Homo sapiens) (UniProt P36969); experiment: Primary qHTS Assay for Inhibitors of Recombinant Selenoprotein Glutathione Peroxidase 4 (GPX4) (AID 1845192); further: nearly all actives have a fitted effect of over 65% in size; further: potency means the concentration at half of the fitted maximal effect; on activity change, negative = inhibition: series mostly up to about 50 µM
Procedure, shortened: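 GR-coupled readout: 100 nM GR, 1 mM GSH, 0.5 mM NADPH; NADPH fluorescence (ex 340/em 450 nm) read at t=0 and after 15 min RT. GPX4 200 nM, preincubated 30 min with compound; substrate 0.5 mM CHP.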

[2] = target: Luciferin 4-monooxygenase (Photinus pyralis) (UniProt P08659); experiment: Primary firefly luciferase (FLuc) qHTS assay for identification of artifact compounds. (AID 1845220); further: nearly all actives have a fitted effect of over 60% in size; further: potency means the concentration at half of the fitted maximal effect; on activity change, negative = inhibition: series mostly up to about 54 µM
Procedure, shortened: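 In this counter-screen for luciferase artifacts, test compounds met substrate (10 uM each luciferin and ATP) before 10 nM enzyme started the reaction. Light output was measured 5 min later.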

[3] = Primary fluorescence-based thiol-reactive (MSTI) qHTS assay for identification of artifact compounds. (AID 1845221); further: nearly all actives have a fitted effect of over 65% in size; further: potency means the concentration at half of the fitted maximal effect;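 on activity change, negative = thiol reactive: series mostly up to about 54 µM; thiol-reactive compounds lower the probe fluorescence signal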
Procedure, shortened: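 First, 4 uM MSTI in 2% DMSO/PBS pH 7.4 was dispensed; next, compounds were added; then plates sat 1 h at room temperature without light. Finally, emission at 598 nm was recorded.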

[4] = system: Nanoluciferase (engineered Oplophorus gracilirostris luciferase); experiment: Primary Nanoluciferase (NLuc) qHTS assay for identification of artifact compounds. (AID 1845222);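 further: NLuc secreted into diluted conditioned medium of S16 cells; series mostly up to about 54 µM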
Procedure, shortened: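 Using secreted nanoluciferase in S16 culture medium (0.22 um filtered, 1:55 dilution), compounds were preincubated 15 min at RT. Signal was generated with Nano-Glo reagent (1:100) over 5 min.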

[5] = Primary redox qHTS assay for identification of artifact compounds. (AID 1845223)
Procedure, shortened: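 Amplex Red (25 uM) and HRP (250 mU/mL) in HBSS, with compounds for 15 min, then 250 uM DTT for 30 min, room temperature, dark. Fluorescence 525/598 nm read; normalized to DMSO and 10 uM DA3003; Hill fit.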

Sequence of Phospholipid hydroperoxide glutathione peroxidase GPX4 (Homo sapiens) (P36969 whole entry, looked up): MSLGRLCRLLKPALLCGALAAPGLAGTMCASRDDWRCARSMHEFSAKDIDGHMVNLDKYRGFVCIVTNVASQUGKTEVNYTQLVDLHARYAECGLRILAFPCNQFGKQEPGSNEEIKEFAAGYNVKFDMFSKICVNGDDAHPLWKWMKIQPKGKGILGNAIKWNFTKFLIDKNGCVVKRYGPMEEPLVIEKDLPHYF

Structure (SMILES)	activity change, negative = inhibition [1]	outcome [2]	activity change, negative = thiol reactive [3]	activity, negative = inhibition [4]	redox activity (% of DA3003) [5]	Potency [1]	Potency [2]	Potency [3]	Potency [4]	Potency [5]
C1CCC[C@H]2CCCN3CC[C@@H](CCCCCC[C@@H]4CCCN5CC[C@@H](CC1)O[C@@H]45)O[C@@H]23	-4.98% [at 0.121 µM]	inactive [at 0.0969 µM]	0.0753% [at 0.0963 µM]	2.4% [at 0.0969 µM]	-1.13% [at 0.0963 µM]	–	–	–	–	–
C=C[C@H]1CN2CC[C@H]1C[C@@H]2C(O)c1ccnc2ccc(OC)cc12 (stereo not given in full)	–	–	–	–	–	inactive	inactive	inactive	inactive	inactive
O=C(Nc1ccc(Cl)cc1F)c1ccccc1O	–	–	–	–	–	inactive	1.2 µM (active)	inactive	inactive	inactive
O=C(O)/C=C/c1ccc(-c2ccc(O)c(C34CC5CC(CC(C5)C3)C4)c2)cc1	–	–	–	–	–	inactive	inactive	inactive	inactive	inactive
CC(C)Oc1ccc(C(=O)NC(CNC(=O)CN(C)C)Cc2ccc(-c3cn4cccc(C(C)O)c4n3)cc2)cc1Cl (stereo not given)	–	–	–	–	–	inactive	inactive	inactive	inactive	inactive
COc1ccc(CNC(=O)c2cc(-c3cncc(C)c3)ncc2-c2nccs2)nc1OC	–	–	–	–	–	inactive	inactive	inactive	inactive	inactive
Cc1cc(C)nc(NS(=O)(=O)c2ccc(NC(=S)NC(=O)COc3ccc(Br)cc3Cl)cc2)n1	–	–	–	–	–	inactive	inactive	inactive	inactive	inactive
COc1cc(C2c3cc4c(c(O)c3CC(CO)C2C(=O)O)OCO4)cc(OC)c1O (stereo not given)	–	–	–	–	–	inactive	inactive	10.3 µM (active)	inactive	inactive
C[C@@H]1C(=O)O[C@H]2[C@@H](O)C34[C@H]5C[C@@H](C(C)(C)C)C36[C@@H](OC(=O)[C@@H]6O)O[C@@]4(C(=O)O5)[C@@]12O (stereo not given in full)	–	–	–	–	–	inactive	inactive	inactive	inactive	inactive
Cn1nnc(-c2ccc(-c3ccc(N4C[C@H](COP(=O)(O)O)OC4=O)cc3F)cn2)n1	–	–	–	–	–	22.7 µM (active)	inactive	inactive	inactive	inactive
CC(NC(=O)C(O)C(C)C)C(=O)NC1C(=O)N(C)CCc2ccccc21 (stereo not given)	–	–	–	–	–	inactive	inactive	inactive	inactive	inactive
CNC(=O)c1ccccc1Nc1nc(Nc2ccc3c(c2OC)CCCC(N2CCN(CCO)CC2)C3)ncc1Cl (stereo not given)	–	–	–	–	–	inactive	inactive	inactive	inactive	inactive
